# Measured values reported in PubChem BioAssay AID651947 (Broad Institute, 2012).
# Entries with a potency or affinity are not part of this list. Inconclusive results are not listed. Activity calls are given as the source filed them.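 Rule for the calls: active = luminescence drop in HepG2 cells whose fitted half-effect dose is at most twice the top valid dose; inconclusive = flat curve with 30 to 70% signal loss, or unreliable fit; inactive = the rest.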
# Test: HepG2 hepatoma cell viability loss – plate reader, dry powder, cytotoxicity control, dose response (AID 651947)
# Settings: ATP luminescence (CellTiter-Glo), 48 h, hits give low values
smiles,measurement,setting,value
Fc1ccc(CSc2nnc(-c3ccccc3)o2)cc1,max activity,at 0.38 µM,22% (inactive)
same,max activity,at 12 µM,-25.4% (inactive)
